A3G deaminase: blocks human APOBEC3G single-stranded DNA deamination; Q9HC16; recombinant A3G, ssDNA deamination FAM/TAMRA fluorescence; inhibition, % at 20 µM; 330,000 tested, 0.28% active; AID 493012;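 active = inhibition of at least 40% at 20 µM, with no more than 30% in the related APOBEC3A deaminase screen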;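 note: plate controls were DMSO wells with A3G for no effect and wells lacking A3G enzyme for full effect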
Target sequence (Q9HC16 whole entry, looked up): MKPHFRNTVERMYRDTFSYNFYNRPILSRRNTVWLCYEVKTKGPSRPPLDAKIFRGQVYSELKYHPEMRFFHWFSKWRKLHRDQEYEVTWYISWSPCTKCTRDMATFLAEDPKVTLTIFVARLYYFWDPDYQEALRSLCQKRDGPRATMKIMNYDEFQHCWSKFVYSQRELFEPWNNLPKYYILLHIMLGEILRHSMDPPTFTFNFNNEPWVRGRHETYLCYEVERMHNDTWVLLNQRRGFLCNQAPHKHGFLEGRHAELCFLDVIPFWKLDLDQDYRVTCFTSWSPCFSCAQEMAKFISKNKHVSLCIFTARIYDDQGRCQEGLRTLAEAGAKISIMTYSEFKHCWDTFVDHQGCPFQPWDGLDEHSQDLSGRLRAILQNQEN
NRP1-CendR mod: modulators of CendR peptide binding to human neuropilin-1 | FAM-RPARPAR peptide binding to NRP-1, fluorescence polarization | 360,000 tested, 0.85% active | AID 602438 | inhibition, % at 25 µM | O14786;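 active = inhibition or corrected inhibition above about 18%, plus a signal ratio from 0.5 to 1.5, limit read from the data, passing the limit was not always enough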
Yeast superoxide: caloric restriction mimetics inhibiting age-related superoxide in yeast. superoxide response (% of plate mean), % at 10 µM. AID 2690. 330,000 tested, 0.18% active. S. cerevisiae aged cells, superoxide DHE fluorescence; stronger effect = lower value;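 active = superoxide response under a set limit, about three screen SD below normal, cut at about 65% in these data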;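 note: yeast aged for seven days with compound at 30 °C before DHE staining; 100% = average MFI of all compound-treated wells on the plate with controls excluded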
M18AAP inhibitor: blocks P. falciparum M18 aspartyl aminopeptidase. recombinant PfM18AAP, H-Glu-NHMec fluorogenic cleavage. inhibition, % at 7.35 µM. 290,000 tested, 1.2% active. AID 1822;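 active = inhibition above the campaign mean inhibition over all tested compounds plus 3 SD, cut at about 28% in these data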;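 note: 0% = plate median of test compound wells and 100% = 2 mM ZnCl2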
APOBEC3A inh: blocks human APOBEC3A ssDNA deamination. AID 493011. recombinant A3A, FAM/TAMRA ssDNA deamination fluorescence. inhibition, % at 20 µM. 330,000 tested, 0.41% active. P31941;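 active = at least 40% inhibition at 20 µM here, with at most 30% in a related deaminase screen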;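 note: plate controls were A3A with DMSO for no effect and wells lacking A3A enzyme for full effect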
ALR H2O2 inh: human ALR oxidase inhibition via reduced H2O2 | 290,000 tested, 3.8% active | inhibition, % (test concentration not listed) | P55789 | AID 485317 | purified ALR, DTT oxidation, H2O2 HRP-luminol luminescence;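 active = mean replicate inhibition above about 79%, with every replicate also reaching it, limit read from the data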
Target sequence (P55789 whole entry, looked up): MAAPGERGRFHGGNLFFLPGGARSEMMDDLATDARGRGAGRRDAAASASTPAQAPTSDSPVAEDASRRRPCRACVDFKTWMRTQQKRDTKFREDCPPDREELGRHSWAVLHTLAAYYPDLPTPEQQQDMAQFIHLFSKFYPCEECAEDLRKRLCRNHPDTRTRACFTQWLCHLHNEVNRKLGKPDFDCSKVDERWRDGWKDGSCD
* = called active by the depositor; ? = inconclusive; . = no result given. Sampled rows, rich in hits. Any-hit rate of the full collection: about 5.2%.

SMILES	A3G deaminase	NRP1-CendR mod	Yeast superoxide	M18AAP inhibitor	APOBEC3A inh	ALR H2O2 inh
CNC(=O)N(O)C1N(C)C(=O)N(Cc2ccccc2)C1(C)C (stereo not given)	-4	-2	96	7	-1	1
CCC(C)n1ncn(-c2ccc(N3CCN(c4ccc(OCC5COC(Cn6cncn6)(c6ccc(Cl)cc6Cl)O5)cc4)CC3)cc2)c1=O (stereo not given)	-1	-7	174	-4	3	-9
C=C(C)Cn1c(Sc2nc3ccccc3[nH]2)nc2c1c(=O)[nH]c(=O)n2C	-1	6	98	-2	-1	-5
Cc1ccc(CNC(=O)CSc2ncc(C(=O)Nc3ccccc3)c(=O)n2C)cc1	-5	-9	101	.	2	1
Cc1ccccc1-n1c(=S)[nH]c2nc3c(cc2c1=O)COC(C)(C)C3	-7	-3	97	-5	-3	.
N#CC1=C(N)S[C@H](C(=O)C23CC4CC(CC(C4)C2)C3)[C@H]1c1ccncc1	-5	-21	88	9	0	2
COc1cc(/C=N/Nc2nnc3c(n2)[nH]c2ccccc23)ccc1O	.	2	80	18	.	46
O=C(C1=C[C@H](c2ccc(C(F)(F)F)cc2)C[C@H](OCCCCO)O1)N1CCN(Cc2ccc3c(c2)OCO3)CC1	-9	29*	95	3	-3	-14
Cc1[nH][nH]c(=O)c1C(c1c(C)[nH][nH]c1=O)c1cn(C)c2ccccc12	.	20*	.	13	.	.
O=C(/C=C/c1ccco1)Nc1ccccc1N1CCCC1	-1	2	102	-13	2	99*
COc1cc(C2NC(=O)C(C#N)=C(S)N2c2ccccc2)ccc1OC(C)C (stereo not given)	-5	-18	84	3	-5	28
COc1ccc(NS(=O)(=O)c2cc(NC(=O)c3nc4nc(C)cc(C)n4n3)ccc2C)cc1	-8	-6	106	0	-2	-6
CSC(=O)CC(=O)NC(=O)c1ccccc1	-5	-6	88	7	-6	97*
C/C(=N\NC(=O)c1ccccc1)c1ccc(N2CCOCC2)cc1	1	15	100	0	1	9
Cn1cnc2cc(NC(=O)c3ccco3)ccc21	-7	24*	106	-3	-3	5
COc1ccc(-n2c(SCC(=O)Nc3cccc4ccccc34)nc(O)cc2=O)cc1	-11	2	102	-1	0	99*
CC1(OC(=O)c2ccc(Cl)nc2)C(=O)C=C2C=C3CCCN3C=C2C1=O (stereo not given)	44	51*	95	.	47	-18
COC(=O)CCC(=O)OC1(C)C(=O)C=C2C=C3CCCN3C=C2C1=O (stereo not given)	43	41*	86	.	54	-31
Cc1ccc(NC2CCCN(C(=O)c3cn4cccc(C)c4n3)C2)cc1C (stereo not given)	-7	9	102	8	-3	99*
COc1ccccc1OCC(=O)Nc1ncc(C)s1	-10	7	81	.	0	-18
O=[N+]([O-])c1cccc(C2CC(c3ccccc3)=NN2c2ccccc2)c1 (stereo not given)	-5	10	99	10	-3	-1
O=C(NCCCN1CCCC1)c1ccc2c(Cl)c3c(nc2c1)CCCC3	-5	3	108	0	0	94*
CC(C)N1CC(O)=C(c2nc3ccccc3[nH]2)C1=N	-1	7	102	4	-1	?
CC/C(C)=N/Nc1nc(-c2cc3cccc(OC)c3oc2=O)cs1	0	-4	103	20	1	98*
O=C(NC(=S)Nc1ncccn1)c1ccccc1Cl	-5	-2	119	-1	-6	11
SMILES	A3G deaminase	NRP1-CendR mod	Yeast superoxide	M18AAP inhibitor	APOBEC3A inh	ALR H2O2 inh
CCOC(=O)C1(CCc2ccccc2)CCN(C(=O)c2occc2C)CC1	-3	-2	96	2	-2	1
Cc1ccc(-c2nc(CS(=O)CC(=O)NCc3ccc4c(c3)OCO4)c(C)o2)cc1 (stereo not given)	-5	-2	92	3	-4	99*
CCc1cccc(NC(=O)Cn2cccc2)c1	-6	-1	102	3	-8	2
COc1cc(OC)cc(C(=O)N2CCCC(Nc3ccc(F)cc3)C2)c1 (stereo not given)	-14	22*	92	0	-5	99*
C/C(=N/NC(=O)CSc1nc2ccccc2n1C)c1ccncc1	-9	-1	114	-5	0	-9
Cc1cccc(NS(=O)(=O)c2cccs2)c1	-8	36*	95	-13	-2	.
OC1CC2CCC(C1)N2CCCN1c2ccccc2Sc2ccc(Cl)cc21 (stereo not given)	.	15	.	.	.	.
O=C(CN1C(=O)NC2(CCCCCC2)C1=O)Nc1ccc(OC(F)(F)F)cc1	.	27*	.	.	.	.
Cc1ccc[n+](CC(=O)Nc2cc(C(F)(F)F)ccc2Cl)c1	0	-1	105	5	3	-6
COc1ccc(-c2csc(/C(C#N)=C(\O)CSc3nccn3C)n2)cc1OC	-4	-55	101	3	-17	86*
CC(Cc1ccco1)NC(=O)c1ccc(C(F)(F)F)cc1 (stereo not given)	-3	-4	98	-2	0	-18
Cc1ccc(NC(=O)CSc2nc(NS(=O)(=O)c3ccc(C)cc3)cc(=O)[nH]2)cc1	-1	-7	92	10	8	98*
O=C(CSc1nccc(=O)[nH]1)Nc1ccc2c(c1)OCCO2	-11	5	93	3	-3	98*
Cc1onc(-c2ccccc2)c1C(=O)NC(=S)NNC(=O)c1ccc(O)cc1O	-4	7	100	30*	2	92*
CCOC(=O)c1ccc(N2C(=O)CC(Sc3nnc(C)s3)C2=O)cc1 (stereo not given)	22	35*	112	-31	-5	91*
O=C(Oc1coc(CSc2ncccn2)cc1=O)c1cccc([N+](=O)[O-])c1	2	-11	104	8	3	97*
CCCC(=O)NNc1c2ccccc2nc2ccccc12	-2	-1	89	4	0	99*
CCN(CC)CCCn1c2c(c(SCC(=O)Nc3ccc4c(c3)OCO4)nc1=O)CCC2	-4	11	101	.	-2	96*
COc1ccccc1S(=O)Cc1ccc(C(=O)NC2CCCC2)o1 (stereo not given)	-1	3	96	-9	3	94*
Cc1cc(C)c(C(=O)COC(=O)CN2C(=O)NC3(CCCC3)C2=O)cc1C	-5	13	96	.	-2	-4
COc1ccc(C(CNC(=O)c2ccc(-c3ccccc3Cl)o2)N2CCCC2)cc1 (stereo not given)	.	-5	.	.	.	.
O=C(CN1CCN(S(=O)(=O)c2ccc(F)cc2)CC1)Nc1ccccc1C(=O)NC1CC1	-9	26*	.	.	0	.
COc1ccccc1NC(=O)C(Sc1ccccc1)c1ccccc1 (stereo not given)	0	-6	84	-4	1	84*
COC(=O)[C@@H]1CCCN1Cc1nc(Cc2ccc(OC)c(OC)c2)no1	-2	-6	117	-4	-1	-1
COc1ccc(Cc2nnc(N/N=C/c3ccc(N(C)C)cc3)[nH]c2=O)cc1OC	-6	6	104	7	-4	99*
COc1ccc(CNC(=O)COC(=O)c2cccc(S(=O)(=O)N3CCOCC3)c2)cc1	-2	-7	102	.	-1	0

Source: PubChem (several laboratories)
